Measured values reported in PubChem BioAssay (EPA / NIEHS).
“And” between values parts separate entries of the source, which are not always exact repeats. Identical values can stand only once. Results filed as inconclusive are left out. Where a structure was tested more than once in an assay, its records may differ in their call. The source made the active and inactive calls. How the source made its calls, unless noted: active means hit-call score of the fitted dose curve at least 0.9, where 1 is the maximum; inactive means score below 0.9.

Columns and labels:
[1] = molecular target: Nuclear respiratory factor 1 (Homo sapiens) (UniProt Q16656); assay: ATG_NRF1_CIS: Attagene CIS-FACTORIAL HepG2 Assay for human Nuclear Respiratory Factor 1 (NRF1) Orphan Gene (AID 2282987); details: HepG2 NRF1 cis-element reporter, Attagene multiplex; actives raise or lower the signal
Chain of Nuclear respiratory factor 1 (Homo sapiens) (Q16656 whole entry, looked up, the tested form may be a part): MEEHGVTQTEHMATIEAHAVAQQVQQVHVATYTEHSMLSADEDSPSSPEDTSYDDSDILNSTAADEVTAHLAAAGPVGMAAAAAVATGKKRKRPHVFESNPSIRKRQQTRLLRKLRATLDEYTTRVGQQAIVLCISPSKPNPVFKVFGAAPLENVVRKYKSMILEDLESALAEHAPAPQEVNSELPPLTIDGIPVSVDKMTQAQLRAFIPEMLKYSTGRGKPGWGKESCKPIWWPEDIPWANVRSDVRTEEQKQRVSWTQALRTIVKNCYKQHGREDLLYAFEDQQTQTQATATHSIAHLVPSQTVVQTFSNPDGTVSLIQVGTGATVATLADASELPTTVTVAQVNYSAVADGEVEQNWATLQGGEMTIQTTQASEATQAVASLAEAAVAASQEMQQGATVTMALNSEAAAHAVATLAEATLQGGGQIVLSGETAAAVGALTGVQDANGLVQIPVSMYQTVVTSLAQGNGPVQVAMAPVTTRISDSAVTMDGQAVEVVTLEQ
Method in brief: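 Cells (HepG2, transient MRTU transfection) are exposed to compound for 24 h, then RNA isolated and reporter mRNA amplified and fluorescently labelled. Fragments are separated by capillary electrophoresis; signal change is fitted bidirectionally relative to DMSO.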

[2] = ATG_NFI_CIS: Attagene CIS-FACTORIAL HepG2 Assay for human Nuclear Factor I (NFI) (AID 2282989); details: HepG2 cis-regulatory reporter, NFI response element transcription; actives raise or lower the signal
Method in brief: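 Reporter transcripts were measured by RT-PCR with fluorescent primer extension and capillary electrophoresis 24 h post-treatment. HepG2 cells carried transiently transfected cis-regulated reporter constructs reporting endogenous factor activity; gain or loss fitted against DMSO baseline.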

[3] = molecular target: Myc proto-oncogene protein (Homo sapiens) (UniProt P01106); assay: ATG_Myc_CIS: Attagene CIS-FACTORIAL HepG2 Assay for human Myelocytomatosis (Myc) Proto-Oncogene Transcription Factor (AID 2282990); details: HepG2, Attagene cis-reporter transcription factor activity; actives raise or lower the signal
Chain of Myc proto-oncogene protein (Homo sapiens) (P01106 whole entry, looked up, the tested form may be a part): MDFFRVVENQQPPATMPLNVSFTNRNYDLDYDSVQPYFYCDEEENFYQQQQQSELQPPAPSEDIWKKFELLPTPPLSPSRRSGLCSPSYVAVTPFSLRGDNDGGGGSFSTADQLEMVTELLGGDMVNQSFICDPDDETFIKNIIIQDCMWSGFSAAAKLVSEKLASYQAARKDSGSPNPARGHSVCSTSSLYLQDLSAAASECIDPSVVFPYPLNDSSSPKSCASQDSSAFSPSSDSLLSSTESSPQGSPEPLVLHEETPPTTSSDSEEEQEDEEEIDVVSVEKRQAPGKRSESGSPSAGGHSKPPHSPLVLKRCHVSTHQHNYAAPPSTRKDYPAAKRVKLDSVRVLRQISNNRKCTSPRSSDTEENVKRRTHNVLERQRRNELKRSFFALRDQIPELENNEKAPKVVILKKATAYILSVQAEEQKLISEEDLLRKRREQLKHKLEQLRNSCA
Method in brief: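 Read-out: fluorescent reporter mRNA fragments resolved by capillary electrophoresis after RT-PCR. Human HepG2 liver cells carried transfected cis-element reporter units and were dosed for 24 h. Gain or loss of signal fitted relative to DMSO baseline.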

[4] = ATG_NRF2_ARE_CIS: Attagene CIS-FACTORIAL HepG2 Assay for human Nuclear Factor Erythroid 2 Related Factor 2 (NFR2) response to Antioxidant Response Elements (ARE) (AID 2282992); details: HepG2 Attagene ARE/NRF2 reporter, transcription factor activity; actives raise or lower the signal;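 on AC50: reporter mRNA level measured by RT-PCR and capillary electrophoresis fluorescence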
Method in brief: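 Transient MRTU transfection of HepG2; 24 h compound exposure; TriZol RNA, RT with oligo(dT), PCR, 6-FAM primer extension, HpaI cut, CE. Bidirectional fit vs DMSO.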

[5] = ATG_Oct_MLP_CIS: Attagene CIS-FACTORIAL HepG2 Assay for human Octamer-Binding Transcription Factor (Oct) (AID 2282993); details: HepG2 Attagene cis-factorial Oct reporter, mRNA; actives raise or lower the signal
Method in brief: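 Readout is reporter transcript level from RT-PCR with fluorescent primer extension and capillary electrophoresis, fitted in both directions against DMSO. Transfected HepG2 reporter units report endogenous factor activity after 24 h dosing.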

[6] = molecular target: Cellular tumor antigen p53 (Homo sapiens) (UniProt P04637); assay: ATG_p53_CIS: Attagene CIS-FACTORIAL HepG2 Assay for human p53 Transcription Factor (AID 2282994); details: HepG2 p53 cis-element reporter, Attagene mRNA; actives raise or lower the signal
Chain of Cellular tumor antigen p53 (Homo sapiens) (P04637 whole entry, looked up): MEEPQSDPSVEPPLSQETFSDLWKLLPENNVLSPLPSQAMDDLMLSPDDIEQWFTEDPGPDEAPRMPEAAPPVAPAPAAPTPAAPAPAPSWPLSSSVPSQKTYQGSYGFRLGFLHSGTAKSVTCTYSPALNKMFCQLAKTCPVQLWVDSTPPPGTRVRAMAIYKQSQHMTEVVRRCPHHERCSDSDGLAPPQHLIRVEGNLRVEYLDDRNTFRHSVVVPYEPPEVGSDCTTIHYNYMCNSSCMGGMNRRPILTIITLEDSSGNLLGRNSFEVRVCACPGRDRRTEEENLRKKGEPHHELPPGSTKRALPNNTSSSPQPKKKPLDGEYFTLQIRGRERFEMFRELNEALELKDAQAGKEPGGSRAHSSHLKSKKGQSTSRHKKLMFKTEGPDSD
Method in brief: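 HepG2, transient MRTU transfection (cis promoter elements, endogenous TFs); 24 h dosing; RNA isolation, RT-PCR, 6-FAM primer extension, HpaI digest, CE fluorescence; bidirectional fit vs DMSO.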

[7] = BSK_3C_VCAM1: BioMAP Diversity Plus: 3C Assay for Vascular cell adhesion molecule 1 (VCAM1) Biomarker Activity (AID 2282999); details: BioMAP 3C HUVEC, VCAM1 ELISA, cytokine-stimulated; actives raise or lower the signal
Method in brief: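 Human umbilical vein endothelial cells (3C system), biomarker read by ELISA 24 h after dosing; bidirectional fit against DMSO baseline. Cytotoxicity tracked by SRB total-protein staining in parallel cultures at biomarker time.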

[8] = BSK_4H_Eotaxin3: BioMAP Diversity Plus: 4H Assay for Eotaxin 3 Biomarker Activity (AID 2283000); details: primary human endothelial cells (HUVEC); actives raise or lower the signal
Method in brief: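 Endothelial primary cells (human umbilical vein) exposed to compound for 24 h. ELISA detection of Eotaxin-3.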

[9] = molecular target: human Peroxisome Proliferator-activated Receptor alpha (PPARa), PPARA (gene 5465) (UniProt Q07869); assay: ATG_PPARa_TRANS: Attagene TRANS-FACTORIAL HepG2 Assay for human Peroxisome Proliferator-activated Receptor alpha (PPARa) (AID 2283001; active means hit-call score of the fitted dose curve at least 0.9, where 1 is the maximum;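 on AC50: potency for gain of reporter signal over DMSO so agonist or activator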)
Chain of human Peroxisome Proliferator-activated Receptor alpha (PPARa), PPARA (gene 5465) (Q07869 whole entry, looked up, the tested form may be a part): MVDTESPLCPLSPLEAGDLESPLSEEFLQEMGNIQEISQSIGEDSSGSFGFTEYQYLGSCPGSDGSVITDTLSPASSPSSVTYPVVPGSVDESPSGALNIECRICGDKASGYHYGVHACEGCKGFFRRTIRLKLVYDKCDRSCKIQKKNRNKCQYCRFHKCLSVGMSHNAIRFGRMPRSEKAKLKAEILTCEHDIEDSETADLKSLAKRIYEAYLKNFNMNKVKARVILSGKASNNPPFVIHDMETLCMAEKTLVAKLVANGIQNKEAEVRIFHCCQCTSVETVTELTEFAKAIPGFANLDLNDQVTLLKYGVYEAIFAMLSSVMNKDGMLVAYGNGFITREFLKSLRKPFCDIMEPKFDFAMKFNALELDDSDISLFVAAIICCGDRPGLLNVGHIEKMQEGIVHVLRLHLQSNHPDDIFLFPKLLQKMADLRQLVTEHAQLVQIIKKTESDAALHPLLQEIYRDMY
Method in brief: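 HepG2 cells transiently transfected with multiplexed GAL4-UAS reporters driven by exogenous chimeric NR-Gal4 proteins; reporter mRNA measured after 24 h dosing. Read-out by RT-PCR, 6-FAM labelling, HpaI digestion and capillary electrophoresis; gain of signal versus DMSO.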

[10] = molecular target: human Peroxisome Proliferator-activated Receptor delta (PPARd), PPARD (gene 5467) (UniProt Q03181); assay: ATG_PPARd_TRANS: Attagene TRANS-FACTORIAL HepG2 Assay for human Peroxisome Proliferator-activated Receptor delta (PPARd) (AID 2283002; active means hit-call score of the fitted dose curve at least 0.9, where 1 is the maximum)
Chain of human Peroxisome Proliferator-activated Receptor delta (PPARd), PPARD (gene 5467) (Q03181 whole entry, looked up, the tested form may be a part): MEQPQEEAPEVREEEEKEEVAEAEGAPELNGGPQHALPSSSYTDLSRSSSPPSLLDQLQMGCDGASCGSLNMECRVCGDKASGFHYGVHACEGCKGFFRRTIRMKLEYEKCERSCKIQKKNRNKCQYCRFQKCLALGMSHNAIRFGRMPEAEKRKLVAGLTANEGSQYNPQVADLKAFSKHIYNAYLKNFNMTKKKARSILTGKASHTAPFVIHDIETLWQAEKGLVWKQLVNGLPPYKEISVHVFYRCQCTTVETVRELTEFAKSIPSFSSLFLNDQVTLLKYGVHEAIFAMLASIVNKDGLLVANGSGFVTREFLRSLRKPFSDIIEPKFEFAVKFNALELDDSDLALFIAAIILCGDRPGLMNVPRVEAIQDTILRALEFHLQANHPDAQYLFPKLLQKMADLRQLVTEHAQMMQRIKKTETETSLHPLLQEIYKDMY
Method in brief: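 Read-out: reporter mRNA induction, quantified by fluorescent RT-PCR products resolved by capillary electrophoresis. Human HepG2 liver cells carried transiently transfected Gal4-UAS reporter constructs with chimeric NR-Gal4 fusions. Cells were dosed for 24 h; DMSO served as baseline.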

[11] = read-out: Intercellular Adhesion Molecule 1 (ICAM1), ICAM1 (gene 3383); assay: BSK_3C_ICAM1: BioMAP Diversity Plus: 3C Assay for Intercellular Adhesion Molecule 1 (ICAM1) Biomarker Activity (AID 2283003); details: primary human endothelial cells (HUVEC); actives raise or lower the signal
Method in brief: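 ICAM-1 levels measured by ELISA after HUVEC cultures in the 3C system had been dosed for 24 h. Gain or loss of signal relative to DMSO was fitted in both directions.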

[12] = BSK_3C_Proliferation: Cell Proliferation Assessment in the BioMAP Diversity Plus: 3C Assay (AID 2283006); details: primary human endothelial cells (HUVEC);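 on AC50: potency may reflect either rise or fall in cell number versus DMSO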
Method in brief: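 Read-out is total protein by SRB absorbance at 560 nm, taken as a proxy for relative cell number. Primary human umbilical vein endothelium cultured below confluence was dosed for 48 h, TCA-fixed and SRB-stained; curves were fitted bidirectionally versus DMSO.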

[13] = molecular target: Peroxisome proliferator-activated receptor gamma (Homo sapiens) (UniProt P37231); assay: ATG_PPARg_TRANS: Attagene TRANS-FACTORIAL HepG2 Assay for human Peroxisome Proliferator-activated Receptor-gamma (PPARg) (AID 2283007; active means hit-call score of the fitted dose curve at least 0.9, where 1 is the maximum)
Chain of Peroxisome proliferator-activated receptor gamma (Homo sapiens) (P37231 whole entry, looked up, the tested form may be a part): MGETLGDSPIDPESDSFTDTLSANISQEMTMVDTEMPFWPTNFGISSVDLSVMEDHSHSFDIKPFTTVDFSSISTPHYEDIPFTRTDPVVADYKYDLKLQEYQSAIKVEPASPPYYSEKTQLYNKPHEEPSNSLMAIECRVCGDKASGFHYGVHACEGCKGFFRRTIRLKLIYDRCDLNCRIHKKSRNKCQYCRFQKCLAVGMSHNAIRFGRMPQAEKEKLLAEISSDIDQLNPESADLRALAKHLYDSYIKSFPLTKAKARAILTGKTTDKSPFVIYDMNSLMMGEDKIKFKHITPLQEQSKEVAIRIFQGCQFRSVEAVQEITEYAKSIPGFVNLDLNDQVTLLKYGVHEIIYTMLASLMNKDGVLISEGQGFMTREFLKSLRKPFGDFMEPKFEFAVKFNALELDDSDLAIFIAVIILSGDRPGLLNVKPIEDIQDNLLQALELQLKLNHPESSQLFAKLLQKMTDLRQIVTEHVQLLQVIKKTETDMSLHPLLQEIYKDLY
Method in brief: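 Gain-of-signal endpoint relative to DMSO, derived from reporter mRNA levels quantified by RT-PCR and capillary electrophoresis. Cells were HepG2 transiently expressing a chimeric NR-Gal4 construct with GAL4-UAS reporters, exposed to chemicals for 24 h.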

[14] = molecular target: Nuclear receptor subfamily 1 group I member 2 (Homo sapiens) (UniProt O75469); assay: ATG_PXR_TRANS: Attagene TRANS-FACTORIAL HepG2 Assay for human Pregnane X Receptor (PXR) (AID 2283008; active means hit-call score of the fitted dose curve at least 0.9, where 1 is the maximum)
Chain of Nuclear receptor subfamily 1 group I member 2 (Homo sapiens) (O75469 whole entry, looked up, the tested form may be a part): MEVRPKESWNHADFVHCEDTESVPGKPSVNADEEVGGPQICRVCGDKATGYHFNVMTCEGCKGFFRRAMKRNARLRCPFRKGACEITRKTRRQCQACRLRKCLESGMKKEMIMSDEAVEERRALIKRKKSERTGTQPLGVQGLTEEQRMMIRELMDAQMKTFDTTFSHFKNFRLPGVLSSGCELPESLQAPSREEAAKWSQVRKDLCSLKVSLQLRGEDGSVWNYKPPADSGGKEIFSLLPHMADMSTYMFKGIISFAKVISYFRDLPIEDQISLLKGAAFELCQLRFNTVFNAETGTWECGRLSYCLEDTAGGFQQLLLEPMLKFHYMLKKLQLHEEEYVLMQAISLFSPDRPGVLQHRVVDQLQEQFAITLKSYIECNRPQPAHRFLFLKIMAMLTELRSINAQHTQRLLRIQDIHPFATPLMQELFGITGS
Method in brief: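 Read-out is fluorescence of labelled reporter cDNA fragments separated by capillary electrophoresis after RT-PCR and HpaI digestion. Source: HepG2 cells carrying PXR-GAL4/UAS reporter constructs, treated 24 h; activity fitted upward relative to DMSO.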

[15] = molecular target: human Retinoic Acid Receptor gamma (RARg), RARG (gene 5916) (UniProt P13631); assay: ATG_RARg_TRANS: Attagene TRANS-FACTORIAL HepG2 Assay for human Retinoic Acid Receptor gamma (RARg) (AID 2283009; active means hit-call score of the fitted dose curve at least 0.9, where 1 is the maximum;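 on AC50: AC50 is for reporter induction above DMSO meaning RARg activation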)
Chain of human Retinoic Acid Receptor gamma (RARg), RARG (gene 5916) (P13631 whole entry, looked up): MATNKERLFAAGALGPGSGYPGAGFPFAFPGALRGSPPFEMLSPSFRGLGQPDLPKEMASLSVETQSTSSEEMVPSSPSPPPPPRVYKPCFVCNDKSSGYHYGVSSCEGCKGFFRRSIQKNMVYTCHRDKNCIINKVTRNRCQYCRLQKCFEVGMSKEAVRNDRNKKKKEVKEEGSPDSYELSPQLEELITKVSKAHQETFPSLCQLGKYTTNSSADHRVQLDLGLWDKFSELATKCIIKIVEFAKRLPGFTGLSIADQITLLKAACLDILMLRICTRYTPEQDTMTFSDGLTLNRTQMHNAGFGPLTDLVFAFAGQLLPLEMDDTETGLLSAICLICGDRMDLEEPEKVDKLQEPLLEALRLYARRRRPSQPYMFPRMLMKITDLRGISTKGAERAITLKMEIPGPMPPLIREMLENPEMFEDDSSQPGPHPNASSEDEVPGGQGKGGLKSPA
Method in brief: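 Transient transfection of HepG2 with multi-reporter constructs, then 24 h chemical treatment. Total RNA isolated, reverse-transcribed, PCR-amplified, fluorescently labelled and resolved by capillary electrophoresis; activity scored as mRNA induction versus DMSO.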

[16] = ATG_NF_kB_CIS: Attagene CIS-FACTORIAL HepG2 Assay for human Nuclear Factor Kappa B (NF-kB) (AID 2282991); details: HepG2 Attagene cis-factorial NF-kB reporter mRNA; actives raise or lower the signal
Method in brief: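 Measures mRNA induction of an NF-kB-responsive cis-element reporter in HepG2 cells transfected with multiple reporter units, sampled 24 h post-dosing; quantified by fluorescence after RT-PCR and capillary electrophoresis, fitted for activation or inhibition against DMSO.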

[17] = BSK_3C_TissueFactor: BioMAP Diversity Plus: 3C Assay for Tissue Factor Biomarker Activity (AID 2282997); details: BioMAP 3C HUVEC, tissue factor biomarker readout; actives raise or lower the signal
Method in brief: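 Values derive from bidirectional curve fitting against DMSO of Tissue Factor ELISA signals, taken 24 h after dosing primary human umbilical vein endothelial cells.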

[18] = molecular target: Retinoic acid receptor alpha (Homo sapiens) (UniProt P10276); assay: ATG_RARa_TRANS: Attagene TRANS-FACTORIAL HepG2 Assay for human Retinoic Acid Receptor alpha (RARa) (AID 2283005; active means hit-call score of the fitted dose curve at least 0.9, where 1 is the maximum;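 on AC50: potency for increased reporter signal meaning RARa activation over DMSO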)
Chain of Retinoic acid receptor alpha (Homo sapiens) (P10276 whole entry, looked up, the tested form may be a part): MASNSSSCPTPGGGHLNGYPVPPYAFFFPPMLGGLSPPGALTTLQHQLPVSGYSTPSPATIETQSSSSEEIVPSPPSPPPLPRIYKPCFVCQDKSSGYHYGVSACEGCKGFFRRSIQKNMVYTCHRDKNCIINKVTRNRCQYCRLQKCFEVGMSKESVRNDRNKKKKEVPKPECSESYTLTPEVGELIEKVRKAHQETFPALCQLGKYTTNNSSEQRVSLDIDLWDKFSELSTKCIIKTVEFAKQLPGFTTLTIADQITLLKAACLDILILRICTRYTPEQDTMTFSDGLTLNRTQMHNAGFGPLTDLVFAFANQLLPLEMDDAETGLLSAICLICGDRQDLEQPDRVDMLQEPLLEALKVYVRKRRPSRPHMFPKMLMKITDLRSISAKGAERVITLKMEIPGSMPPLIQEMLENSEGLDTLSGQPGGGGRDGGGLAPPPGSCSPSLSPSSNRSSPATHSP
Method in brief: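 HepG2 transiently transfected with multiplex GAL4-UAS reporter units including a human RARa–GAL4 chimera; 24 h compound exposure. Reporter mRNA quantified by RT-PCR, 6-FAM labeling and capillary electrophoresis; gain of signal versus DMSO.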

[19] = BSK_3C_uPAR: BioMAP Diversity Plus: 3C Assay for Urokinase-type plasminogen activator receptor (uPAR) Biomarker Activity (AID 2282998); details: BioMAP 3C HUVEC, uPAR biomarker ELISA; actives raise or lower the signal
Method in brief: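 Cell-surface uPAR on HUVEC (3C system) read by ELISA at 24 h post-treatment, with DMSO as baseline and fitting in both directions. Parallel cultures stained with SRB to flag overt cytotoxicity.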

[20] = molecular target: human Retinoic Acid Receptor beta (RARb), RARB (gene 5915) (UniProt P10826); assay: ATG_RARb_TRANS: Attagene TRANS-FACTORIAL HepG2 Assay for human Retinoic Acid Receptor beta (AID 2283004; active means hit-call score of the fitted dose curve at least 0.9, where 1 is the maximum)
Chain of human Retinoic Acid Receptor beta (RARb), RARB (gene 5915) (P10826 whole entry, looked up, the tested form may be a part): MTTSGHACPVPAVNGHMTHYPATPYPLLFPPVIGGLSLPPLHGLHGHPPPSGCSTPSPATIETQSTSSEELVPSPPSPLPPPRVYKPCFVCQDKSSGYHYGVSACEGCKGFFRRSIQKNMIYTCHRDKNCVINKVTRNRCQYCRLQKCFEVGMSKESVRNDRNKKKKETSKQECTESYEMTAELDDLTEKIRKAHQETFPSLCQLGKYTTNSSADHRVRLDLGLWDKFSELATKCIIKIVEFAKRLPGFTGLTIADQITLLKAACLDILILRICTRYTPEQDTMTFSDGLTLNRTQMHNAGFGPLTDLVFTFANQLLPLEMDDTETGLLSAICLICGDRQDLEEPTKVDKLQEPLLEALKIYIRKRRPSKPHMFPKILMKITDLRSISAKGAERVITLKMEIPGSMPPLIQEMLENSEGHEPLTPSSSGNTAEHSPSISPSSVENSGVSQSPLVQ
Method in brief: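 HepG2, transient MRTU transfection, NR–Gal4 chimera, 24 h treatment; RT-PCR plus CE fluorescence detection of reporter mRNA; gain of signal vs DMSO.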

Measured: AC50

O=C(O)C(F)(F)C(F)(F)C(F)(F)C(F)(F)C(F)(F)C(F)(F)C(F)(F)C(F)(F)F
active: [4] 50.9 µM and 35.5 µM and 13 µM | [5] 50 µM | [6] 217 µM | [7] 49.5 µM and 30 µM | [8] 40.2 µM and 43.3 µM | [9] 15.9 µM and 27.4 µM and 22.5 µM | [12] 49.7 µM and 48 µM | [13] 43.4 µM and 70 µM and 42.3 µM | [14] 47.5 µM and 104 µM and 50 µM
inactive: [1] | [2] | [3] | [5] | [6] | [7] | [8] | [10] | [11] | [12] | [15]

CO/C=C(/C(=O)OC)c1ccccc1COc1cccc(C(F)(F)F)n1
active: [4] 5.41 µM | [5] 11.5 µM | [7] 20 µM | [8] 16.5 µM | [12] 1.82 µM | [13] 5.74 µM | [14] 0.264 µM
inactive: [1] | [2] | [3] | [16] | [6] | [15]

CCNc1nc(NC(C)C)nc(SC)n1
not listed: [6] | [11] | [15] | [17] | [18] | [19] | [20]
inactive: all other assays above

CCC(C)(CC)c1cc(NC(=O)c2c(OC)cccc2OC)on1
inactive: [1] | [2] | [3] | [16] | [7] | [8] | [10] | [12] | [13]
active: [4] 0.289 µM | [5] 1.64 µM | [14] 0.692 µM

O=NN(c1ccccc1)c1ccccc1
active: [4] 78.9 µM | [12] 6.14 µM | [14] 29.9 µM
not listed: [11] | [15] | [16] | [18] | [19] | [20]
inactive: all other assays above

Cc1ccccc1[N+](=O)[O-]
not listed: [10] | [13] | [14] | [15] | [17] | [18] | [19] | [20]
inactive: all other assays above

Cc1ccccc1O
not listed: [10] | [11] | [13] | [17] | [19] | [20]
inactive: all other assays above

CCOCCOC(C)=O
not listed: [9] | [11] | [15] | [16] | [17] | [18] | [20]
inactive: all other assays above

ClC1=C(Cl)[C@]2(Cl)[C@@H]3[C@@H]4C[C@@H]([C@H]5O[C@@H]45)[C@@H]3[C@@]1(Cl)C2(Cl)Cl
active: [4] 112 µM | [18] 0.855 µM | [12] 14.5 µM | [14] 2.84 µM | [15] 2.12 µM
not listed: [9] | [17] | [19]
inactive: all other assays above

Cc1cc(-c2ccc(N)c(C)c2)ccc1N
active: [6] 100 µM | [13] 100 µM
inactive: [1] | [2] | [3] | [4] | [5] | [6] | [7] | [8] | [9] | [20] | [18] | [12] | [13] | [14] | [15]

C[C@]12CCC(=O)C=C1CC[C@@H]1[C@@H]2CC[C@]2(C)C(=O)CC[C@@H]12
active: [14] 7.27 µM and 26.8 µM
inactive: [1] | [2] | [3] | [4] | [5] | [6] | [17] | [7] | [8] | [10] | [20] | [18] | [12] | [13] | [14] | [15]

CC1=C2C[C@H]3[C@@H](CC=C4C[C@@H](O)CC[C@@]43C)[C@@H]2CC[C@]12O[C@@H]1C[C@H](C)CN[C@H]1[C@H]2C
not listed: [9] | [11] | [13] | [14] | [16] | [20]
inactive: all other assays above

COc1ccc(O)c(C(C)(C)C)c1
active: [4] 39 µM | [5] 143 µM | [14] 4.55 µM
not listed: [10] | [11] | [16]
inactive: all other assays above
